Hits are enriched below; roughly 2.2% of the tested compounds scored in any of these assays.
DENV2 CPE rescue: inhibitors of DENV2 cytopathic effect; DENV2-infected cells, cytopathic effect rescue, plate reader; CPE inhibition, % at 9.99 µM; 350,000 tested, 1.7% active; in the data active = CPE inhibition above about 20%, passing the limit was not always enough; inconclusive = no clear call, values can overlap the other calls; tested in BHK-21 cells;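 note: 0% = median of neutral control wells and 100% = median of positive control wells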
PvdQ acylase: P. aeruginosa PvdQ acylase inhibition. purified PvdQ acylase, fluorescence plate reader. 340,000 tested, 0.063% active. inhibition, % at 10 µM; in the data active = inhibition above about 30%, passing the limit was not always enough; inconclusive = no clear call, values can overlap the other calls;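 note: 0% = vehicle neutral wells and 100% = reference inhibitor wells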
Statin myotox sup: suppressors of simvastatin-induced myotoxicity in C2C12 myotubes. ATP luminescence, 48 h; scaled: DMSO 0, geranylgeraniol control 100. rescue of ATP level, % at 7.49 µM. 330,000 tested, 0.78% active;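 active = mean ATP rescue above about 67%, or every replicate alone reaching that limit, limit read from the data, passing the limit was not always enough; inconclusive = no clear call, values can overlap the other calls; inactive = mean under the limit and some replicate under it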;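 note: myotubes were challenged with 10 µM simvastatin during compound exposure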
PGC1a acetyl inh: PGC1a acetylation modulation, inhibitor mode. U2OS PGC1a acetylation, AlphaScreen anti-acetyl-lysine; with virally co-expressed GCN5 acetyltransferase. inhibition, % at 15.6 µM. 350,000 tested, 0.17% active;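 active = every replicate shows inhibition of at least 40%; inconclusive = mean inhibition at least 40% but some replicate below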;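 note: 0% = neutral control wells and 100% = positive control wells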
miR122 inh: inhibitors of miR-122 in Huh7 cells | Huh7 miR-122 Renilla luciferase sensor, 48 h; neutral wells = 0, positive control = 100 | activation (reporter increase), % at 12.5 µM | 340,000 tested, 0.3% active | AID 602342;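 active = mean replicate activation score at least 90 and every replicate individually at or above 90; inconclusive = only one of the two criteria met; inactive = neither criterion met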;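 note: higher luciferase means less miR-122 activity so hits act as miR-122 inhibitors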
* = called active by the depositor; ? = inconclusive; . = no result given; [ ] = another dose, or the depositor's remark.

SMILES | DENV2 CPE rescue | PvdQ acylase | Statin myotox sup | PGC1a acetyl inh | miR122 inh
C[C@H](CO)N1C[C@H](C)[C@H](CN(C)S(=O)(=O)c2cccs2)Oc2ccc(NS(=O)(=O)c3ccc(Cl)cc3)cc2C1=O | -4 | . | 26 | -8 | -7[16.7 µM]
CC(C)NC(=O)Nc1cccc2c1O[C@H](CN(C)Cc1ccc(C(=O)Nc3ccccc3N)cc1)[C@H](C)CN([C@@H](C)CO)C2=O | 21* | . | . | -1 | .
COc1ccc(C(=O)N2C[C@@H]3[C@H](c4ccccc42)[C@H](CO)N3Cc2ccccc2Cl)cc1 | 6 | . | 3 | -7 | 194*[16.7 µM]
C[C@@H](NC(=O)[C@H]1[C@H](CO)[C@H]2Cn3c(cccc3=O)[C@H]2N1CC1CCCCC1)c1ccccc1 | 24* | . | . | 7 | .
Cc1noc(C)c1S(=O)(=O)Nc1ccc2c(c1)CC(=O)N([C@H](C)CO)C[C@@H](C)[C@@H](CN(C)Cc1ccc(-c3ccccc3)cc1)O2 | 5 | . | 98* | 3 | 5[16.7 µM]
Cc1noc(C)c1NC(=O)N(C)C[C@@H]1Oc2c(NC(=O)c3ccc(-c4nccs4)cc3)cccc2C(=O)N([C@H](C)CO)C[C@@H]1C | 33* | . | 4 | -6 | -1[16.7 µM]
COc1ccc(S(=O)(=O)Nc2cccc3c2O[C@@H](CN(C)S(=O)(=O)c2c(C)noc2C)[C@H](C)CN([C@H](C)CO)C3=O)cc1 | -2 | . | -11 | -8 | 3[16.7 µM]
Cc1ccccc1S(=O)(=O)N[C@H]1CC[C@H](CCn2cc(-c3ccccc3)nn2)O[C@@H]1CO | 13 | . | -1 | 4 | .
O=C(NCC[C@@H]1CC[C@H](NS(=O)(=O)c2cccc(F)c2)[C@H](CO)O1)Nc1cc(F)ccc1F | 5 | . | 3 | -9 | .
CO[C@H]1CN(C)C(=O)c2cc(NC(=O)C3CCC3)ccc2OC[C@H](C)N(C)C[C@@H]1C | 73* | . | 1 | -6 | .
COc1ccc(CN(Cc2cccn2C)C(=O)c2cc3cc(OC)ccc3[nH]2)cc1 | -6 | -2 | 124* | 6 | 3
COc1ccc(S(=O)(=O)N(C)C[C@@H]2Oc3ccc(NS(=O)(=O)c4ccc(Cl)cc4)cc3CC(=O)N([C@@H](C)CO)C[C@H]2C)cc1 | -1 | . | 73* | 6 | -8[16.7 µM]
O=C1CSC(=Nc2ccc(F)cc2)N1 | 0 | 6 | -1 | -1 | -4
Cc1noc(C)c1S(=O)(=O)N(C)C[C@H]1Oc2c(NC(=O)C3CCCCC3)cccc2C(=O)N([C@H](C)CO)C[C@H]1C | 11 | . | 12 | 3 | 4[16.7 µM]
CCCCCC(=O)NC1CCCCN(C)C1=O (centres undefined) | 76* | . | . | . | .
CCc1ccc(CN2CCN(C(=O)c3cccc(OC)c3OC)CC2)cc1 | . | -14 | 91* | -10 | -5
CCCC(=O)Nc1ccc2c(c1)OC[C@@H](C)N(C(=O)c1ccccn1)C[C@@H](C)[C@@H](OC)CN(C)C2=O | 21* | . | 6 | -7 | .
COc1ccc(N2CCN(CCOc3ccc4c(C)cc(=O)oc4c3)CC2)cc1 | -3 | -8 | . | -10 | -5
CN(C)C(=O)c1cccc(-c2ccccc2[C@H]2[C@@H](C#N)N(C(=O)C3CCCC3)[C@@H]2CO)c1 | 1 | . | . | -7 | .
Cc1cc(=O)oc2c(CN3CCCCC3)c(O)c(Cl)cc12 | . | -60 | 97* | -1 | 3
Cc1ccc(S(=O)(=O)Nc2ccc3c(c2)CC(=O)N([C@@H](C)CO)C[C@@H](C)[C@H](CN(C)Cc2ccc(-c4ccccc4)cc2)O3)cc1 | 15 | . | 103* | -18 | -26[16.7 µM]
CCC(=O)Nc1ccc2c(c1)C(=O)N(C)[C@H]1CC[C@@H](CC(=O)NCc3ccccc3)O[C@@H]1CO2 | -2 | . | -5 | -6 | -1[16.7 µM]
C[C@H](CO)N1C[C@H](C)[C@@H](CN(C)C(=O)Nc2ccc(C(F)(F)F)cc2)Oc2ccc(NC(=O)C3CCCCC3)cc2CC1=O | 0 | . | -32 | 9 | 4[16.7 µM]
Cc1ccc(NC(=O)CCCSc2nc3ccccc3[nH]2)cc1 | -4 | -9 | . | -1 | .
OC[C@@H]1[C@@H]2c3ccccc3NC[C@@H]2N1Cc1ccccc1Cl | 3 | . | 11 | -4 | -14[16.7 µM]
SMILES | DENV2 CPE rescue | PvdQ acylase | Statin myotox sup | PGC1a acetyl inh | miR122 inh
CC(=O)N1CC2(C1)[C@@H](c1ccccc1)[C@@H](CO)N2CC1CCOCC1 | 22* | . | . | 1 | .
C/C=C(\C)C(=O)Nc1cccc(C2=NOC3(C2)C[C@@H](C(N)=O)N(C(=O)/C(C)=C/C)C3)c1 (some centres undefined) | 30* | -5 | -6 | -10 | -2
Cc1noc(C)c1S(=O)(=O)Nc1ccc2c(c1)C(=O)N([C@@H](C)CO)C[C@@H](C)[C@H](CN(C)C(=O)Nc1ccccc1)OCCCC[C@@H](C)O2 | 97* | . | . | -1 | 4[16.7 µM]
Clc1cc(Br)ccc1OCCCn1ccnc1 | 37* | 0 | 1 | -8 | -14
Cc1noc(C)c1NC(=O)N(C)C[C@H]1Oc2ccc(NC(=O)CCC(F)(F)F)cc2C(=O)N([C@H](C)CO)C[C@H]1C | -3 | . | -2 | 2 | 0[16.7 µM]
C[C@@H]1CN([C@H](C)CO)C(=O)c2cc(-c3cccc(C#N)c3)cnc2O[C@H]1CN(C)C(=O)c1cnccn1 | -3 | . | 1 | 4 | .
C[C@H](CO)N1C[C@H](C)[C@H](CN(C)S(=O)(=O)c2ccc(Cl)cc2)Oc2c(NC(=O)C3CCCCC3)cccc2C1=O | -2 | . | 2 | 10 | -2[16.7 µM]
CNC[C@@H]1OCCCC[C@H](C)Oc2ccc(NC(=O)Nc3c(C)noc3C)cc2C(=O)N([C@@H](C)CO)C[C@@H]1C | 0 | . | 35 | 5 | -3[16.7 µM]
CCN(C(=O)COC(=O)c1nc2nc(C)cc(C)n2n1)C1CCS(=O)(=O)C1 (centres undefined) | 6 | -10 | 4 | 5 | -4
C[C@@H]1CN([C@H](C)CO)C(=O)Cc2cc(NC(=O)Cn3cnnn3)ccc2O[C@@H]1CN(C)Cc1ccncc1 | -5 | . | -9 | 4 | 2[16.7 µM]
Cc1ccc(S(=O)(=O)Nc2ccccc2C(=O)NCc2cccnc2)cc1 | 5 | -13 | 9 | 91* | -7
C=CC[C@@H](CC(=O)NCCO)C(=O)N[C@@H](C)COC(=O)[C@H](CC=C)CC(=O)OC(C)(C)C | 46* | -10 | 3 | . | .
CC(C)NC(=O)N(C)C[C@@H]1Oc2ccc(NC(=O)Cc3cn(C)c4ccccc34)cc2C(=O)N([C@H](C)CO)C[C@H]1C | 52* | . | 27 | 3 | 14[16.7 µM]
C[C@H]1CN([C@@H](C)CO)C(=O)c2cc(NC(=O)Cn3cnnn3)ccc2O[C@H]1CN(C)Cc1ccc(-c2ccccc2)cc1 | 33* | . | -11 | 2 | -1[16.7 µM]
N#Cc1ccc(-c2ccc([C@@H]3[C@@H]4CN(S(=O)(=O)c5ccc(-c6ccccc6)cc5)C[C@H]3N4)cc2)cc1 | 2 | . | . | 85* | .
N#C[C@@H]1[C@@H](c2ccc(-c3ccncc3)cc2)[C@@H](CO)N1C(=O)C1CCCC1 | -3 | . | -12 | -3 | .
C[C@H]1CCCCO[C@H](CN(C)Cc2ccc(C(F)(F)F)cc2)[C@@H](C)CN([C@@H](C)CO)C(=O)c2cc(NC(=O)CCC(F)(F)F)ccc2O1 | -8 | . | -162 | 17 | -3[16.7 µM]
COc1ccc(CN(C)C[C@H]2Oc3ccc(NS(=O)(=O)c4c(C)noc4C)cc3C(=O)N([C@@H](C)CO)C[C@@H]2C)cc1 | 25* | . | . | 1 | 1[16.7 µM]
CCCNC(=O)C[C@@H]1CC[C@@H]2[C@@H](COc3ccc(NC(=O)Nc4c(C)noc4C)cc3C(=O)N2C)O1 | 15 | . | 11 | 2 | 12[16.7 µM]
CNC[C@H]1Oc2cc(C#Cc3ccc(OC)cc3)ccc2S(=O)(=O)N([C@@H](C)CO)C[C@@H]1C | 33* | . | -55 | -15 | 0[16.7 µM]
CN(Cc1nc2ccccc2c(=O)[nH]1)C(=O)c1cccc(S(=O)(=O)N2CCc3ccccc32)c1 | 44* | -2 | -15 | -1 | 3

Source: PubChem BioAssay (Broad Institute)
